Results on nine compounds are retold here after PubChem BioAssay.

Structures are written as SMILES. The source made the active and inactive calls. Unless noted, no rule for the calls is given here.

Test [1] can be described thus: compound effects on lung adenocarcinoma cell viability – A549, calcein-AM fluorescence, 48 h, basal, profiling panel (AID 1162). Also: test concentration not given here. To be noted: higher = more signal.
Test [2] can be described thus: compound effects on differentiated 3T3-L1 adipocyte viability – cell-based, 3T3-L1 adipocytes, calcein-AM fluorescence, 48 h, basal, profiling panel (AID 1163). Also: test concentration not given here. To be noted: 3T3-L1 adipocytes viability, higher = more signal.
Test [3] in a line: compound effects on hepatocellular carcinoma cell viability – HepG2, calcein-AM fluorescence, 48 h, basal, profiling panel (AID 1164). Also: test concentration not given here. To be noted: higher = more signal.
Test [4] is described as follows: compound effects on multiple myeloma cell viability – MM1S, calcein-AM fluorescence, 48 h, basal, profiling panel (AID 1165).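 Also: viability of MM1S multiple myeloma cells under basal unstimulated conditions; test concentration not given here.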 To be noted: higher = more signal.
Test [5] is described as follows: calcein-AM signal in unstimulated myeloma cells – cell-based, calcein-AM fluorescence, 48 h, PK04 Diversity Set, profiling panel (AID 1166).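 Also: cells grown under basal conditions without added stimulus; test concentration not given here.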 To be noted: RPMI8226 myeloma viability, higher = more signal.
Test [6] is described as follows: JC-1 mitochondrial signal, unstimulated HepG2 cells – cell-based, JC-1 fluorescence, 24 h, 100 nL compound, profiling panel (AID 1167). Also: test concentration not given here. To be noted: HepG2 mitochondrial potential, higher = more signal.
Test [7] can be described thus: JC-1 mitochondrial signal, unstimulated adipocytes – cell-based, JC-1 fluorescence, 3T3-L1 adipocytes, 24 h, 100 nL compound, profiling panel (AID 1168). Also: test concentration not given here. To be noted: JC-1 mitochondrial fluorescence, higher = more signal, called active from +8 up or from −8 down.
The nature of test [8]: JC-1 mitochondrial signal, unstimulated myeloma cells – cell-based, JC-1 fluorescence, RPMI8226, 24 h, 100 nL compound, profiling panel (AID 1169). Also: test concentration not given here. To be noted: JC-1 mitochondrial potential fluorescence, higher = more signal.
Test [9] is described as follows: JC-1 mitochondrial signal, unstimulated MM1S myeloma – cell-based, JC-1 fluorescence, 24 h, 100 nL compound, profiling panel (AID 1170). Also: test concentration not given here. To be noted: MM1S mitochondrial potential, higher = more signal.
A short description of test [10]: resazurin metabolic signal in A549 cells – cell-based, resazurin fluorescence, 24 h, PK04 Diversity Set, profiling panel (AID 1171). Also: test concentration not given here. To be noted: A549 viability, higher = more signal, called active from +8 up or from −8 down. In general terms: Alamar Blue is a resazurin reagent that responds to reducing activity.
Test [11] can be described thus: resazurin metabolic signal in HepG2 cells – cell-based, resazurin fluorescence, 24 h, PK04 Diversity Set, profiling panel (AID 1172). Also: test concentration not given here. To be noted: HepG2 viability, higher = more signal.
Test [12] in a line: budding yeast growth changes without added modifier – OD600, strain BY4716, 24 h, basal condition, primary screen (AID 1173). To be noted: S. cerevisiae BY4716 growth, OD600, 24 h; higher = more signal, called active from +8 up or from −8 down.
Test [13] in a line: viability profiling in MM1S myeloma cells – cell-based, resazurin fluorescence, basal, 24 h, PK04 Diversity Set, profiling panel (AID 1174). Also: test concentration not given here. To be noted: higher = more signal, called active from +8 up or from −8 down.
For test [14], the target named is Dihydroorotate dehydrogenase (quinone), mitochondrial (Plasmodium falciparum (isolate 3D7)) (UniProt Q08210). Description: inhibition of P. falciparum DHODH – biochemical, C-terminal His tag, absorbance 600 nm, primary screen (AID 1175).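 Also: recombinant parasite enzyme with a five histidine tag at its C terminus; test concentration not given here.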 To be noted: PfDHODH enzyme, DCIP absorbance 600 nm; higher = more signal, called active from +8 up or from −8 down.
Test [15] is described as follows: inhibition of PAO1 biofilm formation – strain PAO1, LB-PBS medium, absorbance 600 nm, primary screen (AID 1176). Also: test concentration not given here. To be noted: P. aeruginosa PAO1 growth/biofilm, A600, 12 h; higher = more signal.
The nature of test [16]: growth modulation of vineyard yeast isolate – strain RM11-1a, OD600, basal, 24 h, primary screen (AID 1177).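 Also: cultures grown under basal conditions with no added stressor; test concentration not given here.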 To be noted: S. cerevisiae RM11-1a growth, OD600, 24 h; higher = more signal, called active from +8 up or from −8 down.
A short description of test [17]: growth of efflux-deficient E. coli DRC39 – strain DRC39, OD650, 24 h, E. coli filamentation inducers, primary screen (AID 1178).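 Also: growth measured as culture turbidity by optical density at 650 nm; test concentration not given here.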 To be noted: E. coli DRC39 acrAB, higher = more signal, called active from +8 up or from −8 down.
Test [18] in a line: growth of efflux-deficient E. coli DRC39 – strain DRC39, OD650, 48 h, E. coli filamentation inducers, primary screen (AID 1179).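 Also: screen aims at cell division blockers that make cells filament.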 To be noted: E. coli DRC39 delta-acrAB growth, higher = more signal, called active from +8 up or from −8 down.
A short description of test [19]: viability profiling in RPMI8226 myeloma cells – cell-based, resazurin fluorescence, basal, 24 h, PK04 Diversity Set, profiling panel (AID 1180).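 Also: RPMI8826 multiple myeloma cell line at 5000 cells per well; test concentration not given here.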 To be noted: higher = more signal.
The target in test [20] is E3 ubiquitin-protein ligase XIAP (Homo sapiens) (UniProt P98170). Description: small molecules binding XIAP protein – biophysical, small-molecule microarray, fluorescence 635 nm, primary screen (AID 1181).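 Also: score merges 667 nm emission and signal to noise over triplicate slides.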 To be noted: higher = more signal.
Chain of E3 ubiquitin-protein ligase XIAP (Homo sapiens) (P98170 whole entry, looked up): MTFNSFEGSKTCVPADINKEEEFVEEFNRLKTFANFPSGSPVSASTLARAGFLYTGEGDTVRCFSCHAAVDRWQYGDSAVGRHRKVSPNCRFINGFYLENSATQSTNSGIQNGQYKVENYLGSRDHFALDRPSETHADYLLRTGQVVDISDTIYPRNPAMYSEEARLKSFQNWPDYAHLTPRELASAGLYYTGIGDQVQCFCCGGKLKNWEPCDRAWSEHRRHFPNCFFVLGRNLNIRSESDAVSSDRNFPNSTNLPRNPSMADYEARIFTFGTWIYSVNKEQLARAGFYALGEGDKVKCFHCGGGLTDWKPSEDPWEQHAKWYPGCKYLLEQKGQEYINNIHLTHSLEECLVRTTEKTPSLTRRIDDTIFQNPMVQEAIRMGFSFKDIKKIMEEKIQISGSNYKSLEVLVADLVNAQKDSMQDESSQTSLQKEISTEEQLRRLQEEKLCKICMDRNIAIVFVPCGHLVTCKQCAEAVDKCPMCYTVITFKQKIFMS

Chain of Dihydroorotate dehydrogenase (quinone), mitochondrial (Plasmodium falciparum (isolate 3D7)) (Q08210 whole entry, looked up): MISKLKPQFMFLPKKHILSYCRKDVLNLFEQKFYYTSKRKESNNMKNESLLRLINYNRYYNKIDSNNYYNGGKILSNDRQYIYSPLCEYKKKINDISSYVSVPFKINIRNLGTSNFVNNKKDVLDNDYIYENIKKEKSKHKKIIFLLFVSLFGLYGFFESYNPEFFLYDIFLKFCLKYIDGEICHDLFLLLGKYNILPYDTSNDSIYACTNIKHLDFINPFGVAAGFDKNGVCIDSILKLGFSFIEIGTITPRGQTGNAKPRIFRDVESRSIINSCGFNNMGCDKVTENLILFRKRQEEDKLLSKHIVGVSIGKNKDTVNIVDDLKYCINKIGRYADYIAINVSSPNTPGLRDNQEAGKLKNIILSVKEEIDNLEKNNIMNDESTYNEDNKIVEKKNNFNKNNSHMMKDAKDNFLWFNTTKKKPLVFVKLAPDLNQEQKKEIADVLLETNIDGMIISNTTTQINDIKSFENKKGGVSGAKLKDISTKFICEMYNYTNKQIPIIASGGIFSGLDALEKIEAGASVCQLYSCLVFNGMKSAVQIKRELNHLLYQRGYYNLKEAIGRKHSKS

For `O=C1OCCC/C=C\[C@H]2OC34C=CCN(Cc5ccccc5)C(=O)[C@H]3N(CCCO)C(=O)[C@@H]4C12` (stereo not given in full), the z-score in test [1] was -0.0592; in test [2], -0.0687; in test [3], 0.556; in [4], 1.58; in [5], 0.438; in [6], 0.315. Also, the z-score is 0.478 (inactive) in test [7]; 0.0319 in test [8]; 1.44 in test [9]; 0.0483 (inactive) in test [10]; -0.203 in [11]; 1.29 (inactive) in test [12]. In addition, the z-score in [13] is 0.794 (inactive); in test [15] it was -1.16 (inactive); in test [16], 1.29 (inactive); in test [17], 0.625 (inactive); in test [18], 0.59 (inactive); in test [19], 1.35. The composite z-score in test [14] was 0.905 (inactive); in test [20] it was -0.0876.
On to `O=C(N1CCCCC1)[C@]1(Cc2ccccc2)N=C(c2ccc(OCCCO)cc2)O[C@@H]1c1ccccc1`, for which the z-score is -1.69 in test [1]; 1.16 in test [2]; -2.04 in test [3]; -3.35 in [4]; -4.43 in [5]; -1.06 in test [6]. Further, the z-score in [7] is -0.515 (inactive); in test [8] it was -1.26; in test [9] it was -2.03; in [10], 0.528 (inactive); in test [11], 0.0053; in test [12] it was -1.88 (inactive). Moreover, the z-score in test [13] is -2.94 (inactive); in test [15], 0.208 (inactive); in test [16], 1.02 (inactive); in test [17], 0.137 (inactive); in test [18] it was -0.829 (inactive); in [19], -3.93. Besides, the composite z-score was -0.0047 (inactive) in test [14] and 0.205 in test [20].
For `COC(=O)C(CC#Cc1ccc2c(c1)[C@]1(C(=O)N2)[C@H](c2ccc(OCCO)cc2)N2[C@H](c3ccccc3)[C@H](c3ccccc3)OC(=O)[C@H]2[C@@H]1C(=O)N1CCc2cc(OC)c(OC)cc2C1)C(=O)OC`, the z-score in test [1] was 0.442; in [2] it was 1.16; in test [3], 0.578; in test [4], -0.952; in test [5], -0.578; in test [6] it was -0.156. Further, the z-score in [7] is -0.0627 (inactive); in [8], -0.929; in test [9] it was -1.11; in test [10], 0.161 (inactive); in test [11] it was 0.399; in [12], 2.53 (inactive). Moreover, the z-score in [13] was 0.164 (inactive); in [15], 3.7 (inactive); in test [16], 2.97 (inactive); in [17] it was 0.242 (inactive); in test [18], -0.182 (inactive); in test [19] it was -0.368. The values for the composite z-score in test [14] and in test [20] were -4.19 (inactive) and -0.227, respectively.
For the compound `CCC[C@@H]1C[C@@]1(CCC)[C@@H](NC(=O)c1ccccc1)c1cccc(Cl)c1`, the z-score in test [1] was -0.927; in test [2], -0.546; in test [3], -0.0147; in test [4], -1.78; in test [5] it was -0.385; in [6], 0.909. Besides, the z-score is 0.349 (inactive) in test [7]; 0.466 in test [8]; -0.0307 in test [9]; 0.908 (inactive) in [10]; -0.141 in test [11]; 1.74 (inactive) in [12]. The z-score in test [13] is 0.208 (inactive); in test [15] it was -0.195 (inactive); in test [16] it was 2.26 (inactive); in test [17] it was -0.557 (inactive); in [18] it was -0.514 (inactive); in test [19] it was 1.09. For the same compound, the figures for the composite z-score in [14] and in test [20] were 0.249 (inactive) and -0.0326, respectively.
As to `CN1C(=O)C2C=CC(C(O)c3ccccc3)N(N(c3ccccc3)c3ccccc3)C2C1=O` (stereo not given), the z-score in test [1] was -0.948; in [2], -0.669; in test [3] it was -0.373; in test [4], 0.0913; in [5], -0.383; in [6], -0.885. Besides, the z-score was -0.791 (inactive) in test [7]; 0.538 in [8]; 0.102 in [9]; -0.166 (inactive) in test [10]; -0.112 in [11]; 0.833 (inactive) in [12]. The z-score in test [13] is -0.728 (inactive); in test [15], 0.226 (inactive); in [16] it was 0.579 (inactive); in test [17], -0.854 (inactive); in test [18], 0.139 (inactive); in test [19] it was -0.323. Also, the figures for the composite z-score in [14] and in test [20] were 0.0002 (inactive) and 0.259, respectively.
`C=CC[C@@]1(C(=O)NCCN2CCOCC2)N=C(c2ccc(OCCCO)cc2)O[C@@H]1c1ccccc1N=[N+]=[N-]`: the z-score in [1] was 0.391; in [2] it was -0.187; in test [3] it was 0.55; in test [4] it was -0.669; in [5], -0.394; in [6], 1.42. Further, the z-score in test [7] is 0.602 (inactive); in test [8], -0.244; in test [9], -0.322; in [10], -0.0072 (inactive); in test [11], -0.1; in [12], -0.0089 (inactive). The z-score was -1.05 (inactive) in test [13]; 1.61 (inactive) in [15]; 2.17 (inactive) in test [16]; 0.2 (inactive) in test [17]; -0.0194 (inactive) in test [18]; -0.614 in test [19]. Further, the values for the composite z-score in test [14] and in test [20] were 1.61 (inactive) and 0.107, respectively.
`COC(=O)[C@H](Cc1ccccc1)N[C@@H](/C=C/C1CC1)[C@H](O)Cc1ccccc1`: the z-score is 0.168 in test [1]; -0.0648 in test [2]; -0.438 in [3]; -0.608 in [4]; -0.507 in test [5]; -0.908 in [6]. The z-score in test [7] is -0.124 (inactive); in test [8], -1.17; in test [9], -0.594; in [10], 0.778 (inactive); in [11] it was 0.717; in test [12], -2.78 (inactive). Also, the z-score is 0.488 (inactive) in test [13]; 0.0117 (inactive) in [15]; 0.584 (inactive) in [16]; -0.053 (inactive) in test [17]; -0.181 (inactive) in [18]; 0.484 in [19]. The composite z-score in [14] is 0.342 (inactive); in test [20], -0.0559.
For `CN1C(=O)C2C=CC(C(O)C#Cc3ccccc3)N(N3CCCCC3)C2C1=O` (stereo not given), the z-score is -0.388 in test [1]; -0.382 in test [2]; -0.149 in test [3]; 0.241 in [4]; 0.609 in test [5]; -0.242 in test [6]. The z-score in test [7] is 0.567 (inactive); in test [8], 0.382; in [9] it was -0.547; in [10] it was -0.913 (inactive); in [11] it was -0.279; in test [12] it was -0.375 (inactive). In addition, the z-score in test [13] was -0.347 (inactive); in test [15], 0.614 (inactive); in [16] it was -0.0362 (inactive); in test [17], -0.276 (inactive); in [18], -0.884 (inactive); in test [19] it was -0.0142. In addition, the figures for the composite z-score in test [14] and in [20] were -1.07 (inactive) and -0.0474, respectively.
In the case of `C=C(CCCC)/C(=C/C[C@H](OC(=O)c1ccncc1)c1ccccc1OCCO)c1cnc2ccccc2c1`, the z-score in [1] was 0.0262; in test [2] it was 0.091; in [3] it was 0.0722; in test [4], -3.3; in test [5] it was -2.97; in test [6], 0.943. Further, the z-score is -0.424 (inactive) in test [7]; -0.716 in test [8]; -0.705 in test [9]; 0.89 (inactive) in test [10]; 0.381 in test [11]; -0.0677 (inactive) in test [12]. For the same compound, the z-score in [13] is -1.07 (inactive); in test [15], 1.23 (inactive); in [16], -0.254 (inactive); in [17] it was 0.133 (inactive); in [18] it was 0.126 (inactive); in test [19] it was -0.64. Moreover, the composite z-score in test [14] is -2.03 (inactive); in [20], -0.252.
